Results on 28 compounds are retold here after PubChem BioAssay (Tox21).

Molecules are shown by their SMILES. Records with an inconclusive call do not appear. Activity calls are given as the source filed them. Calls follow the shape of the dose curve; as a rule, active = well fitted cell-killing curve with a large enough effect in the repeat runs; inconclusive = weak or mixed curves; inactive = flat fitted curve, though single readings scatter.
% is scaled to controls: 0 for no effect and ±100 for the full control effect.

The assay can be described thus: qHTS assay to identify small molecule antagonists of the TGF-beta/Smad signaling pathway - cell viability counter screen (AID 1346824). Also: nearly all actives have a fitted effect of over 50% in size. The following applies: SBE-bla HEK293T viability, CellTiter-Glo luminescence; series mostly up to 76.8 µM; viability change, negative = cytotoxic: at the top concentration. The method in brief: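 SBE-bla HEK 293T cells were plated overnight at 37 C, then given compounds in DMSO plus TGF-beta1 (added as 0.25 ng/mL solution) for 5 hr. After the bla read, CellTiter-Glo was added to the same wells and luminescence read after 30 min at room temperature.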
(qHTS replaces the single test concentration by a dilution series.)
Turning to `CCOP(=S)(OCC)SCSc1ccc(Cl)cc1`, the “viability change, negative = cytotoxic” value is -5.61% (inactive).
The value for `CCOC(=O)N(C)C(=O)CSP(=S)(OCC)OCC` was 11.1% (inactive); that for `CCOP(=S)(Oc1cnc(C(C)(C)C)nc1)OC(C)C` (stereo not drawn) was -6.58% (inactive); that for `CCCCN(CCCCO)N=O` was 2.02% (inactive).
As to `NC1=NC(=O)C(c2ccccc2)O1` (stereo not drawn), the “viability change, negative = cytotoxic” value was 0.679% [at 35.3 µM] (inactive).
The value for `CCC(Cl)[N+](=O)[O-]` (stereo not drawn) was -3.78% (inactive); that for `CCCSC(=O)Cl` was 16.8% (inactive).
The value for `CCN(CC)C(C)C(=O)c1ccccc1` (stereo not drawn) was -11.1% [at 35.3 µM] (inactive); that for `C[N+](=O)[O-]` was 0.192% (inactive).
In the case of `ClCC(Cl)Cl` it was 2.86% (inactive); in that of `CC(=O)C(Cl)Cl`, -9.13% (inactive).
On to `CC1=C(C(=O)O)N2C(=O)[C@@H](N)[C@H]2SC1`, for which the viability change, negative = cytotoxic was 0.38% [at 15.8 µM] (inactive).
In the case of `CCOc1nc(C(Cl)(Cl)Cl)ns1` it was 2.13% (inactive).
In the case of `CNC(=O)Oc1cccc(C(C)C)c1` it was 1.38% (inactive); in that of `ClC(Cl)C(Cl)Cl`, -11.9% (inactive).
The value for `CN1C[C@@H](NS(=O)(=O)N(C)C)C[C@@H]2c3cccc4c3c(cn4C)C[C@H]21` was 10.2% [at 35.3 µM] (inactive); that for `CC(C=O)Cc1ccc2c(c1)OCO2` (stereo not drawn) was 11.5% (inactive).
As to `CCCCOP(=O)(O)OCCCC`, the “viability change, negative = cytotoxic” value was -1.35% (inactive).
In the case of `Cc1cccc(C#N)c1` it was 1.75% (inactive); in that of `O=[N+]([O-])c1cc(Cl)c(Cl)c(Cl)c1`, -11.7% (inactive).
Take `Nc1ccccc1Cl`: the “viability change, negative = cytotoxic” value was 9.16% (inactive).
The value for `O=C1c2ccccc2C(=O)c2ccccc21` was -2.72% [at 15.8 µM] (inactive); that for `CNC(=O)Oc1c(C(C)(C)C)cc(C)cc1C(C)(C)C` was 2.98% (inactive).
The value for `N#CCBr` was 16.4% (inactive); that for `CCSC(=O)N(CC)C1CCCCC1` was 2.04% (inactive); that for `CNC(=O)Oc1ccc(N(C)C)c(C)c1` was 0.869% (inactive).
The value for `c1cc2c(c(N3CCNCC3)c1)OCCO2` was -10.6% [at 35.3 µM] (inactive); that for `OC(Cn1cncn1)(c1ccc(F)cc1)c1ccccc1F` (stereo not drawn) was 2.23% (inactive).
